The results in this text go back to PubChem BioAssay (NCI).

Structures are written as SMILES. About 83,000 compounds went through this panel and 20% of them were active in at least one assay; those are over-represented in the sample as a whole.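 Cells were grown in 96-well plates and exposed to the test compound at a single concentration for 48 hours; results are reported as percent growth, with values below 10 considered active.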 Unmarked numbers belong to inactive results. Activity calls are given as the source filed them.

The assay deals with HL-60(TB) leukemia. The assay is described as follows: NCI-60 one-dose screen, 48 h (100 = growth as untreated, 0 = no growth, -100 = all killed). The settings on record: 10 µM unless noted.
As for `Fc1ccc(Nc2ccnc(N3CCN(c4ccnc5cc(Cl)ccc45)CC3)n2)cc1`, the growth is 15.9%.
Consider `N#Cc1c(-c2ccc(C(F)(F)F)cc2)c(F)c(NCCC2CCC(O)C2)n2c1nc1ccccc12` (configuration not stated), for which the growth is 25.1%.
As for `c1ccc2cc3c(Nc4ccc(N5CCOCC5)cc4)ccnc3cc2c1`, the growth was 99.1%.
In the case of `COC1=CC(=O)C(OC)=C(O)C1=O`, the growth is 107%.
For `O=C(CN(C1CCCCC1)C1CCCCC1)Nc1ccc(S(=O)(=O)c2ccc(NC(=O)CN(C3CCCCC3)C3CCCCC3)cc2)cc1` the value was -39.3% (active); for `CCCCCCCCCCCC1N=C(N)N=C(N)N1c1cccc(Br)c1` (configuration not stated), -53% (active).
As to `Cc1c(NCC(=O)Nc2nc3ccccc3[nH]2)c(=O)n(-c2ccccc2)n1C`, the growth was 98.5%.
For `NS(=O)(=O)c1cc(=O)[nH]c(=O)[nH]1` the value was 114%; for `CCCCNC(=O)NS(=O)(=O)c1ccc(N2N=C(c3ccc(C)cc3C)CC2c2ccc(N(C)C)cc2)cc1` (configuration not stated), 14.4%.
Consider `CCCCCCCCCCCCCC1=NCCN1CCO`, for which the growth was 2.28% (active).
Then `CCc1nn2c(-c3ccccc3)c(-c3cc(OC)c(OC)c(OC)c3)nc2s1`, with 68%; and `O=C(CCCCCCCCC(=O)N/N=C\c1ccccc1O)N/N=C\c1ccccc1O`, with 14.8%; and `CCCCCCNC(=O)Nc1ccc2cc3ccc(NC(=O)NCCCCCC)cc3nc2c1`, with -49% (active).
For `C[N+](C)(C)c1ccc(CC2c3ccccc3-c3ccccc32)cc1` the value was 47.8%.
For `C=C(C)[C@@H]1CC[C@]2(C(=O)N3CCN(CC)CC3)CC[C@]3(C)[C@H](CC[C@@H]4[C@@](C)(CCC(=O)N5CCN(CC)CC5)[C@H](C(=C)C)CC[C@]43C)[C@@H]12` the value was 30.4%.
`COCCNC(=O)Nc1ccc2nc(-c3cccs3)c(-c3cccs3)nc2c1`: the growth was 81.5%.
Then `Nc1nc(N)c2c(n1)NC(c1cccc(Nc3ccnc4cc(C(F)(F)F)ccc34)c1)CC(c1ccc3c(c1)OCO3)=N2` (configuration not stated), with 76.5%.
Then `O=C(Nc1ccc(-n2cc(-c3ccncc3)c(-c3ccc(Cl)c(O)c3)n2)cc1)c1ccc(Cl)c(Cl)c1`, with -27% (active); and `O=C1c2ccccc2C(=O)c2c(N=Nc3[nH]c(=S)[nH]c3O)cccc21`, with -32.1% (active); and `O=C(Nc1ccc(-n2cc(-c3ccncc3)c(-c3ccc(Cl)c(O)c3)n2)cc1)Nc1cc(C(F)(F)F)cc(C(F)(F)F)c1`, with 2.94% (active).
For `O=C(Nc1ccc2ncnc(Nc3cccc(C(F)(F)F)c3)c2c1)c1cccs1` the value was 47.9%; for `CCN(CC)c1cc(/C=C/c2ccc(OC)c(OC)c2)nc2cc(F)c(F)cc12`, 112%; for `CCC(C)(C)C1CCC(O)CC1` (configuration not stated), 83.8%.
Turning to `COc1ccc(NS(=O)(=O)c2ccc(-c3cnc(C4CC4)o3)cc2)cc1`, the growth was 76.3%.
As to `Cc1cc(Cl)nc(NCc2cc(Nc3ccnc4cc(Cl)ccc34)ccc2F)n1`, the growth was 42.4%.
For `O=C(Nc1ccc(Cl)cc1F)c1cc(I)ccc1O`, the growth is 19.9%.
For `O=C(NCc1ccccc1)c1cccc([N+](=O)[O-])c1` the value was 101%; for `Nc1nc(C(=O)N/N=C/c2ccc(N3CCOCC3)cc2)nn1-c1ccc(S(N)(=O)=O)cc1`, 101%.
For `COc1ccc2c(c1)C(=O)/C(=C/c1cccc(OCC(=O)c3ccccc3)c1)CC2`, the growth was 46.5%.
Consider `COc1ccc(-c2nnc(N3CCN(C(=O)CN4CCN(c5ccccc5)CC4)CC3)nc2-c2ccc(OC)cc2)cc1`, for which the growth was -58.6% (active).
Then `C[n+]1c(/C=C/c2ccc([N+](=O)[O-])cc2)ccc2ccccc21`, with 99.3%.
Then `Cn1cc(-c2ccc3occ(-c4cccc(-c5ccncc5)c4)c3n2)cn1`, with 2.9% (active); and `Cc1ccc(C(=O)Nc2ccc(CN3CCN(C)CC3)c(C(F)(F)F)c2)cc1C#Cc1cnc(N)c2ccc(C#N)cc12`, with 30.9%.
Turning to `CCOC(=O)Nc1cc(-c2ccc(C)c(NS(C)(=O)=O)c2)nn2c(C)nnc12`, the growth is 10.8%.
As to `COc1cc2oc(-c3cccc(C(=O)Nc4ccc(Br)cc4)c3)cc(=O)c2c(OC)c1OC`, the growth was 38.6%.
`Cn1cc(-c2nnc(-c3cn(C)c4ncc(Br)cc34)s2)c2cc(Br)ccc21`: the growth is 106%.
As to `COc1ccc(OC)c(-c2cc(-c3ccc(Cl)cc3)c3c(N)c(C(=O)c4ccc(Cl)cc4)sc3n2)c1`, the growth was 110%.
